Assay [1] concerns the target CCAAT/enhancer-binding protein beta (Homo sapiens) (UniProt P17676). The assay can be described thus: ATG_C_EBP_CIS: Attagene CIS-FACTORIAL HepG2 Assay for human CCAAT/Enhancer Binding Protein (C/EBP) beta (AID 2282927). The following applies: HepG2 Attagene cis-factorial transcription factor reporter; actives raise or lower the signal. In a few lines: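 Chemical-treated HepG2 cells (24 h) bearing cis-regulated reporter constructs were processed for total RNA, then reverse transcription, PCR amplification, fluorescent primer extension and fragment analysis; gain- and loss-of-signal were fitted against DMSO.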

Assay [2] is described as follows: ATG_DR4_LXR_CIS: Attagene CIS-FACTORIAL HepG2 Assay for human Liver X Receptor (LXR), DR4 submotif (AID 2282929). The following applies: HepG2 Attagene DR4 cis-reporter, mRNA transcription; actives raise or lower the signal. In a few lines:
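HepG2 cells transiently transfected with cis-promoter-driven multiplexed reporter units (DR4 element) were dosed for 24 h. Reporter mRNA was quantified by RT-PCR, fluorescent primer extension, HpaI digestion and capillary electrophoresis; bidirectional fitting versus DMSO baseline.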

The nature of assay [3]: ATG_AP_2_CIS: Attagene CIS-FACTORIAL HepG2 Assay for human Activator Protein 2 (AP-2) (AID 2282932). The settings on record: HepG2 AP-2 cis-reporter, Attagene transcription factor profiling; actives raise or lower the signal. A digest of the protocol:
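Assay in transfected HepG2 with promoter-regulated reporters, 24 h incubation after dosing. Signal is reporter mRNA fluorescence (RT-PCR, capillary electrophoresis), analysed for both increases and decreases relative to DMSO controls.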

Assay [4] has as its target Transcription factor E2F1 (Homo sapiens) (UniProt Q01094). The assay can be described thus: ATG_E2F_CIS: Attagene CIS-FACTORIAL HepG2 Assay for human E2F Transcription Factor 1 (AID 2282935). The settings on record: HepG2 Attagene cis-reporter, E2F reporter RNA transcripts; actives raise or lower the signal. A digest of the protocol:
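In this cis-factorial format, endogenous factor activity drives transfected reporters in HepG2; transcripts collected at 24 h are quantified by fluorescence after RT-PCR and capillary separation.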

The nature of assay [5]: ATG_E_Box_CIS: Attagene CIS-FACTORIAL HepG2 Assay for human Enhancer Box (E-box) (AID 2282936). The settings on record: HepG2 E-box cis-reporter transcription, actives raise or lower the signal. A digest of the protocol:
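Measured 24 h post-dosing in HepG2 cells transfected with multiple cis-regulated reporter units, signal being reporter mRNA induction detected by fluorescent RT-PCR with capillary electrophoresis; gain or loss fitted against DMSO.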

A short description of assay [6]: ATG_M_19_CIS: Attagene CIS-FACTORIAL HepG2 Assay for M19 Transcription Factor (Internal Marker) (AID 2282939). The following applies: HepG2 Attagene CIS-FACTORIAL M19 internal marker reporter; actives raise or lower the signal. A digest of the protocol: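 Following a 24 h exposure, RNA from transfected HepG2 cells was reverse-transcribed, PCR-amplified with reporter-specific primers, end-labelled with 6-FAM and HpaI-digested before capillary separation. Values represent gain or loss versus DMSO.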

Assay [7] is described as follows: ATG_GLI_CIS: Attagene CIS-FACTORIAL HepG2 Assay for human Zinc Finger Protein GLI1 (AID 2282945). The settings on record: HepG2, Attagene cis-factorial reporter mRNA, GLI element; actives raise or lower the signal. A digest of the protocol: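 HepG2 cells transiently transfected with cis-promoter multiplexed reporter units report endogenous transcription factor activity. After 24 h chemical exposure, reporter mRNA was quantified by RT-PCR, 6-FAM labelling, HpaI digestion and capillary electrophoresis, with bidirectional fitting against DMSO.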

Assay [8] is described as follows: ATG_ISRE_CIS: Attagene CIS-FACTORIAL HepG2 Assay for human Interferon Regulatory Factor 1 (IRF1) binding to an Interferon-Stimulated Response Element (ISRE) (AID 2282948). The following applies: HepG2 ISRE cis-reporter (Attagene), mRNA transcription readout; actives raise or lower the signal. In a few lines: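 Read-out: fluorescent RT-PCR products resolved by capillary electrophoresis, reporting endogenous transcription factor activity via ISRE-driven reporter mRNA in transfected HepG2 cells dosed for 24 h; gain or loss fitted relative to DMSO.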

The nature of assay [9]: ATG_M_32_CIS: Attagene CIS-FACTORIAL HepG2 Assay for M32 Transcription Factor (Internal Marker) (AID 2282949).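 Also: background control marker of the multiplexed CIS panel rather than a real target.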 The following applies: HepG2 Attagene cis-factorial M32 reporter, mRNA; actives raise or lower the signal. A digest of the protocol:
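Using DMSO as baseline, bidirectional curve fits were applied to reporter mRNA signals. These came from transiently transfected HepG2 cells exposed for 24 h, with RNA analysed by RT-PCR, FAM primer extension, HpaI digestion and CE.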

Assay [10] deals with Hepatocyte nuclear factor 6 (Homo sapiens) (UniProt Q9UBC0). The assay can be described thus: ATG_HNF6_CIS: Attagene CIS-FACTORIAL HepG2 Assay for human Hepatocyte Nuclear Factor 6 (HNF6) (AID 2282952). The following applies: HepG2 Attagene cis-factorial HNF6 reporter transcription; actives raise or lower the signal. In a few lines:
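Using cis-element reporters in HepG2 liver cells, the assay tracks endogenous factor-driven transcription 24 h post-dosing. Signal comes from 6-FAM-labelled, HpaI-digested RT-PCR fragments, with gain or loss scored against DMSO.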

Assay [11] deals with Heat shock factor protein 1 (Homo sapiens) (UniProt Q00613). The assay can be described thus: ATG_HSE_CIS: Attagene CIS-FACTORIAL HepG2 Assay for human Heat Shock Transcription Factor 1 (HSE) (AID 2282953). The settings on record: HepG2 HSE cis-reporter, Attagene RNA transcription; actives raise or lower the signal. A digest of the protocol:
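After a 24 h incubation with test chemical, transfected HepG2 cells were harvested for RNA; reporter transcripts were measured by RT-PCR and capillary electrophoresis. Values reflect gain or loss of signal relative to DMSO.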

Assay [12] in a line: ATG_PXRE_CIS: Attagene CIS-FACTORIAL HepG2 Assay for human Pregnane X Receptor Element (PXRE) (AID 2282957). The following applies: HepG2 Attagene CIS-FACTORIAL PXRE reporter, mRNA; actives raise or lower the signal. A digest of the protocol:
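Using HepG2 transfected with multiple reporter transcription units, endogenous factor-driven transcription was scored as reporter mRNA after 24 h exposure.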

Assay [13] can be described thus: ATG_Sox_CIS: Attagene CIS-FACTORIAL HepG2 Assay for human SRY-box transcription factor (SOX) (AID 2282960). The settings on record: HepG2 Attagene cis-factorial SOX reporter, mRNA; actives raise or lower the signal. A digest of the protocol: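 HepG2 cells transiently transfected with cis-element-driven multiple reporter transcription units, dosed 24 h; reporter mRNA measured by RT-PCR, FAM labelling, HpaI digestion and capillary electrophoresis. Bidirectional fit versus DMSO baseline.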

In assay [14] the target is Transcription factor Sp1 (Homo sapiens) (UniProt P08047). The assay can be described thus: ATG_Sp1_CIS: Attagene CIS-FACTORIAL HepG2 Assay for human Specificity Protein 1 (Sp1) (AID 2282961). The settings on record: HepG2 Sp1 cis-reporter transcription, actives raise or lower the signal. In a few lines:
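HepG2 cells transiently transfected with multiple reporter transcription units driven by cis-regulatory elements; Sp1-responsive reporter mRNA measured 24 h after dosing by RT-PCR and capillary electrophoresis fluorescence, fitted bidirectionally against DMSO baseline.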

Assay [15] addresses Signal transducer and activator of transcription 3 (Homo sapiens) (UniProt P40763). The assay can be described thus: ATG_STAT3_CIS: Attagene CIS-FACTORIAL HepG2 Assay for human Signal Transducer and Activator of Transcription 3 (STAT3) (AID 2282963). The settings on record: HepG2, Attagene cis-factorial STAT3 reporter transcription; actives raise or lower the signal. A digest of the protocol: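 Uses human liver HepG2 transiently carrying cis-regulated reporter transcription units. Following 24 h dosing, reporter mRNA induction was detected by RT-PCR and capillary electrophoresis, analysed bidirectionally versus DMSO.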

Assay [16] is described as follows: ATG_TA_CIS: Attagene CIS-FACTORIAL HepG2 Assay for human TA Basal Promoter (AID 2282964). The following applies: HepG2 Attagene CIS-factorial TA basal promoter reporter; actives raise or lower the signal. A digest of the protocol:
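Multiplexed mRNA reporter assay, HepG2, 24 h. Reporter cDNA amplified, 6-FAM primer-extended, HpaI-cut, CE-sized; DMSO = negative control and baseline.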

A short description of assay [17]: ATG_TCF_b_cat_CIS: Attagene CIS-FACTORIAL HepG2 Assay for human T-Cell-Factor with beta-catenin (TCF/b-cat) (AID 2282965). The following applies: HepG2 TCF/beta-catenin cis-reporter transcription, actives raise or lower the signal. In a few lines: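 In this cis-format system, transfected HepG2 cells report endogenous transcription factor activity. Readout after 24 h exposure is reporter transcript abundance from RT-PCR and capillary electrophoresis, analysed for gain or loss of signal versus DMSO.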

The nature of assay [18]: ATG_TAL_CIS: Attagene CIS-FACTORIAL HepG2 Assay for human TAL Basal Promoter (AID 2282966).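 Also: background control endpoint measuring basal TAL promoter reporter mRNA not a specific factor.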 The settings on record: HepG2 Attagene cis-factorial TAL promoter reporter; actives raise or lower the signal. In a few lines: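 After 24 hours of chemical exposure, transfected HepG2 cells yielded RNA that was converted to 6-FAM-labelled, HpaI-digested reporter fragments for capillary electrophoresis. Values derive from bidirectional fitting against DMSO controls.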

Assay [19] concerns the target X-box-binding protein 1 (Homo sapiens) (UniProt P17861). The assay can be described thus: ATG_Xbp1_CIS: Attagene CIS-FACTORIAL HepG2 Assay for human X-box Binding Protein 1 (XBP1) (AID 2282972). The following applies: HepG2 XBP1 cis-element reporter, Attagene multiplex; actives raise or lower the signal. In a few lines: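 Read-out: fluorescent reporter mRNA fragments resolved by capillary electrophoresis after RT-PCR. Human HepG2 liver cells carried transfected cis-promoter reporter units and were exposed to chemicals for 24 hours. Gain or loss of signal fitted relative to DMSO baseline.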

The target of assay [20] is Androgen receptor (Homo sapiens) (UniProt P10275). The assay can be described thus: ATG_AR_TRANS: Attagene TRANS-FACTORIAL HepG2 Assay for human Androgen Receptor (AR) (AID 2282973; active = hit-call score of the fitted dose curve at least 0.9, where 1 is the maximum). The settings on record: HepG2 Attagene TRANS-FACTORIAL AR reporter transcription. In a few lines: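 Steps: transfect HepG2 with multiple GAL4-UAS reporter transcription units (TRANS format, exogenous NR-Gal4 protein); dose 24 h; isolate RNA, reverse-transcribe, PCR-amplify, FAM-label, HpaI-digest; resolve by capillary electrophoresis. Positive direction vs DMSO.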

Results filed as inconclusive are left out. Calls of active or inactive are those of the source. The calls were made as follows, unless noted: active = hit-call score of the fitted dose curve at least 0.9, where 1 is the maximum; inactive = score below 0.9.

Chain of Heat shock factor protein 1 (Homo sapiens) (Q00613 whole entry, looked up): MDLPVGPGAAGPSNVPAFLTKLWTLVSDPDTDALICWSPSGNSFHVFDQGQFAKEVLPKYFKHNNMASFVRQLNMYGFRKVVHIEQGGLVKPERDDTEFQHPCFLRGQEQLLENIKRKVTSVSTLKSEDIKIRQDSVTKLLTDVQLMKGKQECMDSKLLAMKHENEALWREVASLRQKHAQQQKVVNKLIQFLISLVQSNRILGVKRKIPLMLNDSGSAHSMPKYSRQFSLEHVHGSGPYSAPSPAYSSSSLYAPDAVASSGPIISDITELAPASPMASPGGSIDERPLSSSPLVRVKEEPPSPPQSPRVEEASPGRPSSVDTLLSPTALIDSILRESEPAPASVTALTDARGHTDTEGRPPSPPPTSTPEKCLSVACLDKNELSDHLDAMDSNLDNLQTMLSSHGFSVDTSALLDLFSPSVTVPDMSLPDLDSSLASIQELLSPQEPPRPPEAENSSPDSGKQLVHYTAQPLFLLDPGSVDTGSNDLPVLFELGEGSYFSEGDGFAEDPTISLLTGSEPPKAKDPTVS
Chain of Hepatocyte nuclear factor 6 (Homo sapiens) (Q9UBC0 whole entry, looked up, the tested form may be a part): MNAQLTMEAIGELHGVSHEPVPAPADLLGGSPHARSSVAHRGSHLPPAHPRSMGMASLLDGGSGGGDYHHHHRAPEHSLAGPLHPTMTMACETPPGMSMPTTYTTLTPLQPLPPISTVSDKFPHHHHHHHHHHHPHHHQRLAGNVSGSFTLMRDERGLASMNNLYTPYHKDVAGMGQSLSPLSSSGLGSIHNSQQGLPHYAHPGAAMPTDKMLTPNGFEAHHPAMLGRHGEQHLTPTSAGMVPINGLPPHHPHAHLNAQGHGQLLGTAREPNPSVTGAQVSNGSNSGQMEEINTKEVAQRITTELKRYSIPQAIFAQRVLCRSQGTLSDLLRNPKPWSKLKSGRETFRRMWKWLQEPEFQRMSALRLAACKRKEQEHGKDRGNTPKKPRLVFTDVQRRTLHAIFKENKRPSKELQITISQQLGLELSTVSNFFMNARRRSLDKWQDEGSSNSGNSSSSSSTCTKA
Chain of Transcription factor E2F1 (Homo sapiens) (Q01094 whole entry, looked up): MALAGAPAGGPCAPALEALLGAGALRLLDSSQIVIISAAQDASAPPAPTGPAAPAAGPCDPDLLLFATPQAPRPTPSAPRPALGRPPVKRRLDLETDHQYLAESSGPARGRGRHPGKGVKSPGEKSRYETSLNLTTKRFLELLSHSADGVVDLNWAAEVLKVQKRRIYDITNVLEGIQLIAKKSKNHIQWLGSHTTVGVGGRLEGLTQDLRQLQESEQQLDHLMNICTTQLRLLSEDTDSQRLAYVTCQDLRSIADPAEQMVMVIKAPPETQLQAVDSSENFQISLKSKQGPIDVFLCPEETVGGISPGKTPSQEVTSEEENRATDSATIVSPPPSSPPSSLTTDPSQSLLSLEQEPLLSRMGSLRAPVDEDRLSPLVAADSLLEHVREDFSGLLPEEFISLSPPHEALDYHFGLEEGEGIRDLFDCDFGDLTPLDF
Chain of Signal transducer and activator of transcription 3 (Homo sapiens) (P40763 whole entry, looked up): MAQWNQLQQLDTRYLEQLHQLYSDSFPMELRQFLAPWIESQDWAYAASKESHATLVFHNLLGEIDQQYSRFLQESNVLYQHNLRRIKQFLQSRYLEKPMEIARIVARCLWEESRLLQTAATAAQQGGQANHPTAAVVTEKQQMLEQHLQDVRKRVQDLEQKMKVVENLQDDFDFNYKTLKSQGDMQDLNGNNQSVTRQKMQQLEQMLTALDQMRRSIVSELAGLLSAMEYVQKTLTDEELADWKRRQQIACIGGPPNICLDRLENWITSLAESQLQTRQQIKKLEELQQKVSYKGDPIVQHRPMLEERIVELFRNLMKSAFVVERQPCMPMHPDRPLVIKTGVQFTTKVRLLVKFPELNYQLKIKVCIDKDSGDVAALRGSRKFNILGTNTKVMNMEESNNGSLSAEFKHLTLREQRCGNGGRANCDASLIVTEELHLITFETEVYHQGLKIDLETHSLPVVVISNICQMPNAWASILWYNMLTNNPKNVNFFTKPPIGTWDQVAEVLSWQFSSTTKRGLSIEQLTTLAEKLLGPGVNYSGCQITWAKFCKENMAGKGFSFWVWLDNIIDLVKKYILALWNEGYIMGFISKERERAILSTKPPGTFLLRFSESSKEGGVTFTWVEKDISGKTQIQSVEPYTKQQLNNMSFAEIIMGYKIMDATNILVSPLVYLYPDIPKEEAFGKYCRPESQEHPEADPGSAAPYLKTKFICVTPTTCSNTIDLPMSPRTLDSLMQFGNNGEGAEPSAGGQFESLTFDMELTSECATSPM
Chain of Transcription factor Sp1 (Homo sapiens) (P08047 whole entry, looked up): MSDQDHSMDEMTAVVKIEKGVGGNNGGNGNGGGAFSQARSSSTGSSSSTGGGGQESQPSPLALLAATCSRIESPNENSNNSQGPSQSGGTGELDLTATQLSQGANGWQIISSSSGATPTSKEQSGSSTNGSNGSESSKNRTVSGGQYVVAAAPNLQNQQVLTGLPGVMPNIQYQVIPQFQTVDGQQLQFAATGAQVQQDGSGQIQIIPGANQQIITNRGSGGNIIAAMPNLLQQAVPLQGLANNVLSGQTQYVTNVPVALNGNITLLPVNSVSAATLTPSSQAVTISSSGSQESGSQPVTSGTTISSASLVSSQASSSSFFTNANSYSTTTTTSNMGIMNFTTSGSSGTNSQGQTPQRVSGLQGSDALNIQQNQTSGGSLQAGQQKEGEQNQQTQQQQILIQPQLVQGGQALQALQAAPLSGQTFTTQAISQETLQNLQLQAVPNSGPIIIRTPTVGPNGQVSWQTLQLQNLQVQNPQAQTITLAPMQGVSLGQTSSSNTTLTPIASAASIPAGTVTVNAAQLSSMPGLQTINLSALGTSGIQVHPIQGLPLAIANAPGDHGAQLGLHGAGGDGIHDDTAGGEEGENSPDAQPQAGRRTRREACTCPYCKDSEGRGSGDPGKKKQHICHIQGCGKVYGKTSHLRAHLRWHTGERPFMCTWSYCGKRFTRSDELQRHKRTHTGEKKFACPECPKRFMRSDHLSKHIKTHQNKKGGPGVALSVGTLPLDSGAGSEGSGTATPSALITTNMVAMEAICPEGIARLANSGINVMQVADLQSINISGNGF
Chain of X-box-binding protein 1 (Homo sapiens) (P17861 whole entry, looked up, the tested form may be a part): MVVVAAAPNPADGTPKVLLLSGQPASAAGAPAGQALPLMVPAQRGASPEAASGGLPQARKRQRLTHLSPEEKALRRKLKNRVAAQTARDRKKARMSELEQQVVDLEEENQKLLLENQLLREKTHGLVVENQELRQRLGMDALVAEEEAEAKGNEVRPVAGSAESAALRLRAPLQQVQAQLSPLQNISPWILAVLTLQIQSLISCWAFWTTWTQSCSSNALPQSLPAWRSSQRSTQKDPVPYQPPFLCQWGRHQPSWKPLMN
Chain of CCAAT/enhancer-binding protein beta (Homo sapiens) (P17676 whole entry, looked up, the tested form may be a part): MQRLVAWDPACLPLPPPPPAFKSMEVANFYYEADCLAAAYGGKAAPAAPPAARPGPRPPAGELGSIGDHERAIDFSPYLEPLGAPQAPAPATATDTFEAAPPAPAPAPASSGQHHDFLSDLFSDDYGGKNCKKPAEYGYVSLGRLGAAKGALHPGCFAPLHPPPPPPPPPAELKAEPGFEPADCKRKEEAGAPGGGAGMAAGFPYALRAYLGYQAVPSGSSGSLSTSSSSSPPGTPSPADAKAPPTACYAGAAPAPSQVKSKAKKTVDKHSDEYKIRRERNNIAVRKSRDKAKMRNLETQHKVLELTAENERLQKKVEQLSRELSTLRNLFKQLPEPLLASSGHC
Chain of Androgen receptor (Homo sapiens) (P10275 whole entry, looked up, the tested form may be a part): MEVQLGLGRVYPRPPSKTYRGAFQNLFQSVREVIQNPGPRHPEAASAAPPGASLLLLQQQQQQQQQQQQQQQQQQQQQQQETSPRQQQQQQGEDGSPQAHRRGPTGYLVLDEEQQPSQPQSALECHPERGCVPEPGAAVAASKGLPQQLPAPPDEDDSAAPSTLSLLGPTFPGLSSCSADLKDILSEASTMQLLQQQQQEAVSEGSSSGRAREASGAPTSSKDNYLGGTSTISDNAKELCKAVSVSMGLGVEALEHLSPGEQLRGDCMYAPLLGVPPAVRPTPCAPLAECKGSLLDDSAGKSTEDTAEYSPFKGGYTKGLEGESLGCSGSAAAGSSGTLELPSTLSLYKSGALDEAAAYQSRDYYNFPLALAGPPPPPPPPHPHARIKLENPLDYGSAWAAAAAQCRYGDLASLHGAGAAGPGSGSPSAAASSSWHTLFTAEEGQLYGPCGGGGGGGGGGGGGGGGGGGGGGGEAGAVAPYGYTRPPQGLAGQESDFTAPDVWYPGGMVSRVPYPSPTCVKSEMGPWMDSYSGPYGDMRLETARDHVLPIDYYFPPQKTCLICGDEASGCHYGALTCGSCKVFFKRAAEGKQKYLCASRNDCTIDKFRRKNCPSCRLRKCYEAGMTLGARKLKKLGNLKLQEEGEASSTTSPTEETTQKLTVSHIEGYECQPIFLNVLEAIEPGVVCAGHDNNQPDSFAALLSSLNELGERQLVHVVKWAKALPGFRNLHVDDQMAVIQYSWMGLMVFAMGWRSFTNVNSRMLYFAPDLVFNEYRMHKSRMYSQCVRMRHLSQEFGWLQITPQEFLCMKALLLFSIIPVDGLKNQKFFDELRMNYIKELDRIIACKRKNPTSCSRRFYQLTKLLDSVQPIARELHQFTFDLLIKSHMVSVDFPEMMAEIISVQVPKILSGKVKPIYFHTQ

`CC(C)(C)C(O)C(Oc1ccc(-c2ccccc2)cc1)n1cncn1` (configuration not stated): the AC50 in assay [1] was 47.1 µM (active); in assay [2], 57.3 µM (active); in assay [8] it was 51.8 µM (active); in [11], 59.6 µM (active); in assay [12], 1.29 µM (active); in [16], 33.4 µM (active). Further, in [17], the AC50 is 51.8 µM (active). The call in [3], in [4], in assay [5], in assay [6], in assay [7] and in assay [9] was inactive. Further, the outcome in [10], in [13], in [14], in assay [15], in assay [18] and in assay [19] was inactive.
`CC(C)(c1cc(Cl)c(O)c(Cl)c1)c1cc(Cl)c(O)c(Cl)c1`: the outcome in assay [1], in [3], in assay [4], in assay [5], in [6] and in [9] was inactive. The compound was classed as inactive in assay [10], in [12], in assay [13], in assay [14], in assay [15] and in assay [16]. In addition, the compound was called inactive in assay [18] and in assay [19]. The AC50 in [2] is 33.4 µM (active); in assay [7] it was 60.7 µM (active); in [8] it was 47.2 µM (active); in assay [11] it was 56.5 µM (active); in assay [17], 33.4 µM (active).
Regarding `CCCCNP(N)(N)=S`, the outcome in [1], in [2], in [3], in assay [4], in assay [5] and in assay [6] was inactive. Besides, the compound was called inactive in assay [7], in assay [8], in assay [9], in [10], in [11] and in [12]. Moreover, the compound was classed as inactive in assay [13], in [14], in assay [15], in assay [16], in assay [17] and in assay [18]. Also, the compound was classed as inactive in [19].
Regarding `Oc1cc2ccccc2cc1O`, the call in assay [20] was inactive.
Turning to `CCC(C)c1cc(C(C)(C)C)cc(-n2nc3ccccc3n2)c1O` (configuration not stated), the outcome in assay [1], in assay [3], in assay [4], in assay [5], in assay [6] and in assay [7] was inactive. For the same compound, the compound was classed as inactive in assay [8], in assay [9], in [10], in assay [11], in assay [13] and in [14]. The call in assay [15], in assay [16], in [17], in [18], in assay [19] and in assay [20] was inactive. Besides, the AC50 in [2] was 19.3 µM (active); in assay [12], 4.36 µM (active).
As for `CC1(C)C(=O)NC(=O)NC1=O`, the result in assay [1], in assay [2], in assay [3], in assay [4], in assay [5] and in assay [6] was inactive. For the same compound, the call in assay [7], in assay [8], in [9], in assay [10], in [11] and in assay [12] was inactive. Further, the call in assay [13], in assay [14], in [15], in assay [16], in [17] and in assay [18] was inactive. Moreover, in [19], the compound was called inactive.

What is called AC50 is the concentration at which the activity in the assay is half-maximal.

The values above are taken from PubChem BioAssay (EPA / NIEHS).
